Screening data deposited in PubChem by National Center for Advancing Translational Sciences (NCATS).
HP1b chromo inh = inhibitors of HP1-beta chromodomain binding to methylated histone tails. P83916. AID 540317. hit rate 0.56% among 390,000. Potency, µM (series often up to 114 µM), without a hit: top-dose activity change, negative = inhibition, actives largely listed as inhibitors. AlphaScreen HP1-beta / biotin-H3K9me3 peptide binding; note: potency is the fitted concentration of half-maximal effect; nearly all actives have a fitted effect of over 70% in size
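HP1-beta protein (50 nM final) preincubated 30 min at room temperature with biotinylated H3(1-18)K9me3 peptide (50 nM) in PBS pH 7.4, 0.01% Tween-20, then compound added for 30 min. AlphaScreen streptavidin donor/nickel chelate acceptor beads (10 ug/mL final), 30 min dark, luminescence read.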
PI5P4Ka inh = PI5P4K alpha (human) kinase inhibition | P48426 | PI5P4Kalpha enzyme, ADP-Glo luminescence, 60 min; stronger effect = lower value | max response, % | hit rate 1.2% among 330,000 | AID 652105; active = max response of -50% or lower; inconclusive = between -30% and -50%; inactive = -30% or higher; note: value at the top dose of about 77 µM; % is set by controls: 0 for no effect and ±100 for the full control effect
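Enzyme plus substrate dispensed, test compounds pinned in, then ATP (5 microM final) added. After 60 min at RT, ADP-Glo reagent 1 for 45 min and reagent 2 for 30 min preceded luminescence imaging.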
G9a block = inhibitors of human histone lysine methyltransferase G9a; Q96KQ7; hit rate 8.8% among 350,000; Potency, µM (top dose mostly 102 µM), without a hit: top-dose activity, negative = inhibition, most hits filed as inhibitors; G9a H3K9 monomethylation, AlphaScreen, 2 h; note: potency is the fitted concentration of half-maximal effect; % is set by controls: 0 for no effect and ±100 for the full control effect; nearly all actives have a fitted effect of over 75% in size
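Readings reflect AlphaScreen signal from monomethyl-H3K9 antibody detection. HMT at 20 nM; substrate b-H3K9 500 nM; cofactor SAM 20 uM; 2 h RT reaction; compounds tested as titrations in qHTS with 15 min preincubation.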
BAZ2B block = BAZ2B (human) inhibition; hit rate 4.4% among 360,000; Q9UIF8; Potency, µM (titrated, usually from 114 µM), for the others: at the highest dose activity change, negative = inhibition, usual class: inhibitors; AlphaScreen BAZ2B-H3K14Ac peptide displacement; note: potency is the fitted concentration of half-maximal effect; % is set by controls: 0 for no effect and ±100 for the full control effect; nearly all actives have a fitted effect of over 60% in size
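AlphaScreen luminescence quantifies BAZ2B engagement of H3K14Ac peptide; the protein and biotinylated peptide are both at 50 nM final, buffer PBS pH 7.4 with 0.01% Tween-20, all steps at room temperature.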
PLK1 PBD block = inhibitors of human PLK1 polo-box domain binding; P53350; Plk1 PBD binding of FITC phosphopeptide, fluorescence polarization; Potency, µM, for inactives: max response, negative = inhibition, usual class: inhibitors; hit rate 2.8% among 360,000; note: potency is the fitted concentration of half-maximal effect; series mostly up to about 57 µM; % is set by controls: 0 for no effect and ±100 for the full control effect; nearly all actives have a fitted effect of over 65% in size
Target sequence (P53350 whole entry, looked up, the tested form may be a part): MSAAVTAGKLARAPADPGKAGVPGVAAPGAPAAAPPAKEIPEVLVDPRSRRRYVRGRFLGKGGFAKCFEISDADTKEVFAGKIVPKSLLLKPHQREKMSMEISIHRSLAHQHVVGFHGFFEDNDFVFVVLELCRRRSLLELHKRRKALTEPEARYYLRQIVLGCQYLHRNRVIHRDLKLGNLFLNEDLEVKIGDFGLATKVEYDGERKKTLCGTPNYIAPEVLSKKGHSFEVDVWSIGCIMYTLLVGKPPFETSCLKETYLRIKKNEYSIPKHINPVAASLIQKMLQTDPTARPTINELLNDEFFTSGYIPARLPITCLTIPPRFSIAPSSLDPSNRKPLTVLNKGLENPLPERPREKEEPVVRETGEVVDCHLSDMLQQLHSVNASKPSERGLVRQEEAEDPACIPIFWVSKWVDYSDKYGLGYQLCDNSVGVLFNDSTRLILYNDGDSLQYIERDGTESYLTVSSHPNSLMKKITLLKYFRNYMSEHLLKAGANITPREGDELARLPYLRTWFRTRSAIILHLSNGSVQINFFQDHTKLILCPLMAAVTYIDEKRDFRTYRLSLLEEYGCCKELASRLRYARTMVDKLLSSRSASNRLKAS
JMJD2A Tudor inh = blocks the human JMJD2A Tudor domain; O75164; AlphaScreen JMJD2A-Tudor / H3K4me3 peptide binding; Potency, µM (top dose mostly 114 µM), for inactives: at the top dose activity change, negative = inhibition, actives largely listed as inhibitors; hit rate 4.4% among 390,000; AID 504339; note: potency is the fitted concentration of half-maximal effect; % is set by controls: 0 for no effect and ±100 for the full control effect; nearly all actives have a fitted effect of over 50% in size
Numbers without * were called inactive; ? = inconclusive; / = no result shown; ! = not confirmed by another sample; [ ] = dose if it differs, or a comment. The list is not random: actives were taken first. Their share in the collection is about 12%. Unless noted, calls come from the whole dose curve; as a rule, active = well fitted curve in the direction sought with a large enough effect; inconclusive = small, poorly fitted or top-dose-only effect, or another doubt; inactive = no such curve, though single readings can be large; an effect the other way counts as inactive or inconclusive.

SMILES	HP1b chromo inh	PI5P4Ka inh	G9a block	BAZ2B block	PLK1 PBD block	JMJD2A Tudor inh
c1ccc(Nc2nc(NCC3CCCO3)c3ccccc3n2)cc1 (stereo unspecified)	33%	?	-38%	-39%	-17%	-25%
O=C(N/N=C/c1ccc(-c2ccccc2C(=O)O)o1)c1cccs1	5%	?	8.9µM*	56µM*	?	89µM*
Cc1ccc2c(cnn2C(=O)CCC(=O)NCc2cccc(Cl)c2)c1	29%	-11	45µM*	11%	?	-15%
CN(C)c1ccc(NC(=O)c2cn(-c3ccccc3)nc2-c2cccs2)cc1	?	/	10µM*	35µM*	-2%	14µM*
Cc1ccc(CC(=O)Nc2cc(C)ccn2)cc1	26%	1	9%	-37%	-13%	-4%
CCc1nc2ccccc2c(=O)n1/N=C/c1ccc(OC)cc1	8%	-4	/	/	6%	0%
COc1ccccc1NC(=S)NCCSc1ccc(Cl)cc1	36%	8	-4%	-30%	-2%	-2%
C=CCOc1ccc(CNc2ccc3[nH]c(=O)[nH]c3c2)cc1OC	6%	?	45µM*	-27%	-9%	-11%
COc1ccc(S(=O)(=O)Oc2ccc3c(c2)O/C(=C\c2cccnc2)C3=O)cc1	-24%	/	40µM*	?	-13%	?
S=c1[nH]nc(-c2ccco2)n1/N=C/C=C/c1ccccc1	-17%	-1	0.71µM*	-32%	-16%	20µM*
CCOc1ccc(NC2=NCC(=O)N2CCc2ccccc2)cc1	23%	2	?	79µM*	-1%	-6%
CCC(=O)Nc1cc(SCCO)cc([N+](=O)[O-])c1	27%	/	16%	-26%	-10%	-6%
COC(=O)c1ccc(CSc2nnc(C)s2)cc1	-7%	-51*	19%	-7%	3.4µM*	?
Cc1ccccc1Nc1nnc(SCC2CCCCO2)s1 (stereo unspecified)	19%	-1	?	3%	-8%	-18%
Cn1c(N=Cc2ccc([N+](=O)[O-])cc2)c(N)c(=O)n(C)c1=O	9%	15	/	/	-15%	-20%
Cc1noc(C)c1C(=O)N1CCC2(CC1)CCN(C(c1ccccc1)c1ccccc1)CC2	/	/	-7%[12.7 µM]	/	/	/
COc1ccc(C)cc1NC(=S)N1CC(C)OC(C)C1 (stereo unspecified)	29%	0	43%	-4%	0%	9%
COc1ccsc1NC(=O)OCc1ccc(Cl)cc1	-16%	-8	50µM*	?	0%	?
COC(=O)[C@H]1[C@H]2C[C@@H]3c4[nH]c5cc(OC)ccc5c4CCN3C[C@H]2C[C@@H](OC(=O)c2cc(OC)c(OC)c(OC)c2)[C@@H]1OC	?	-8	22µM*!	28µM*	-6%	56µM*
COc1ccccc1C(=O)NCC(=O)NCCc1ccc(Cl)cc1	-7%	1	20%[59 µM]	7%	-5%	-12%
O=C(O)C1CCN(Cc2oc(CO)cc(=O)c2O)C1 (stereo unspecified)	20%	13	/	/	-10%	?
Cc1cc2cc3c(cc2nc1SCc1ccc(C(=O)O)cc1)OCCO3	19%	-5	50µM*	?	30µM*	-33%
O=C(O)CCCNC(=O)c1cccc(C(=O)NCCCC(=O)O)n1	-2%	-9	20µM*	?	-4%	?
COc1ccc(C(=O)c2ccc([N+](=O)[O-])cc2Cl)cc1	?	0	/	?	-10%	56µM*
COc1cc(OC)c(OC)cc1/C=C1\Oc2cc(OS(C)(=O)=O)ccc2C1=O	-4%	?	40µM*	-35%	6%	?
SMILES	HP1b chromo inh	PI5P4Ka inh	G9a block	BAZ2B block	PLK1 PBD block	JMJD2A Tudor inh
CN(C(=O)COC(=O)CNC(=O)c1cccs1)c1c(N)n(Cc2ccccc2)c(=O)[nH]c1=O	25%	-2	-1%[59 µM]	5%	5%	2%
Cc1ccc(-c2nc(S(=O)(=O)c3ccc(C)cc3)c(SCC(=O)Nc3ccc(F)cc3)o2)cc1	22%	/	-27%[59 µM]	-25%	/	3%
NC(=O)NC(Cc1ccccc1)C(=O)NCCCSc1ccccc1 (stereo unspecified)	2%	1	5%	-13%	0%	-5%
COc1cc(C=NO)nc(-c2ccccn2)c1	40%	3	/	/	0%	14µM*
C=CCOc1cccc(C2/C(=C(/O)c3ccc4c(c3)CC(C)O4)C(=O)C(=O)N2CCN2CCOCC2)c1 (stereo unspecified)	11%	1	50µM*	-22%[57.1 µM]	-17%	-12%
Cc1ccc(S(=O)(=O)Oc2ccccc2/C=C2\SC(=O)NC2=O)cc1	25%	4	50µM*	?	-17%	-17%
Cc1c(Nc2c3c(c(C#N)c4nc5ccccc5n24)CCC3)c(=O)n(-c2ccccc2)n1C	/	/	50µM*	-30%	/	/
OC(CN1CCN(c2ccccc2)CC1)Cn1c2ccccc2c2ccccc21 (stereo unspecified)	-31%	19	32µM*	?	-1%	?
CC(OC(=O)C1CCN(S(=O)(=O)c2ccc3c(c2)OCCO3)CC1)C(=O)NC1(C#N)CCCCC1 (stereo unspecified)	25%	6	/	/	-13%	-5%
CCc1ccccc1Nc1nn2c(=O)c3ccc(C(=O)NC4CCC(C)CC4)cc3nc2s1 (stereo unspecified)	31%	/	5%[59 µM]	-2%	/	2%
CCCNC(=O)Nc1cc(C(=O)NCc2cccc(OCC)c2)ccc1N1CCCC1	-2%	/	4%[59 µM]	-29%	/	-16%
Cc1ccc(/C=C/C(=O)OCC(=O)NCCN2C(=O)CSC2=O)o1	22%	-11	50µM*	-23%	-24%	-14%
C=CCn1c(SCc2nc(N)nc(N(C)C)n2)nnc1-c1cccnc1	21%	-4	50µM*	?	1%	-11%
COc1ccc(C2NC(=O)c3c(sc4c3CCN(C)C4)N2)cc1O (stereo unspecified)	16%	/	?	-10%	/	-28%
Cc1ccc(/C=N/N2CCN(Cc3ccccc3)CC2)cc1	-16%	11	?	?	2%	79µM*
CCCC[N+](C)(C)CCC(=O)NC(C)(C)CS(=O)(=O)[O-]	?	5	?	50µM*	0%	56µM*
Cc1[nH]c2ccc(F)cc2c1CCN(Cc1cccnc1)C(=S)NC(C)(C)C	32%	3	-15%	-37%	-14%	-36%
Cc1cc(C)c2nc(NCc3ccccc3O)sc2c1	27%	28	18%	-13%	2%	1%
